A selection: hits, their analogues and other compounds. The true share with any hit is near 0.68%.
Rv3671c protease = inhibitors of M. tuberculosis serine protease Rv3671c; inhibition, % at 5.96 µM; P9WHR9; 320,000 compounds, 0.048% hits; in the data active means inhibition above about 38%;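 further: extracellular domain of Rv3671c used as enzyme; 0% = enzyme with DMSO and 100% = no enzyme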
Target sequence (P9WHR9 whole entry, looked up, the tested form may be a part): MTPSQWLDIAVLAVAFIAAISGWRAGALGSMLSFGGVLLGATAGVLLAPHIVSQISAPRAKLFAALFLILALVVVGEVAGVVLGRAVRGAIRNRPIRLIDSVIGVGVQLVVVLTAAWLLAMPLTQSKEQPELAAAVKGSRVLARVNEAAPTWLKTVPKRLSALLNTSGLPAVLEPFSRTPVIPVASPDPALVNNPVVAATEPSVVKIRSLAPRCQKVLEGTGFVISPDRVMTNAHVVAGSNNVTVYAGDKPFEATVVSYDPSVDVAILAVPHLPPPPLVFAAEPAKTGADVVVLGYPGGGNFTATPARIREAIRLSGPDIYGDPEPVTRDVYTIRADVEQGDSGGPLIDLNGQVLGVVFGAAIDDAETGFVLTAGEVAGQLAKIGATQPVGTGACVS
ugtP null kill = growth inhibition of S. aureus ugtP deletion strain; S. aureus RN4220 ugtP deletion, OD600 growth, 16 h; 330,000 compounds, 0.54% hits; growth inhibition, % (test concentration not listed); in the data active means growth inhibition above about 68%;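 further: plate controls were untreated wells for no effect and antibiotic for full effect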
UGM FP inh = Mtb UDP-galactopyranose mutase inhibition | P9WIQ1 | purified UGM, fluorescence polarization probe displacement | inhibition, % at 10 µM | 320,000 compounds, 0.06% hits | AID 504406; in the data active means inhibition above about 10%, passing the limit was not always enough
Mtb bLac sens = beta-lactam sensitization of Mtb H37Rv. M. tuberculosis H37Rv growth with meropenem, percent inhibition. inhibition, % at 25 µM. 330,000 compounds, 0.27% hits. AID 434955; call rule not given here;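 further: growth measured after seven days incubation then overnight dye step; 0% = bacteria only wells and 100% = bacteria with antibiotic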
Sa RN4220 lethal = kills Staphylococcus aureus RN4220 | inhibition, % (no concentration beside the values) | AID 1259311 | 330,000 compounds, 0.33% hits | S. aureus RN4220 growth, OD600, 16 h; in the data active means inhibition above about 85%;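 further: plate controls were untreated cells for no effect and reference antibiotic for full effect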
Mtb hypoxia inh = reduces hypoxia-regulated biosensor signal in M. tuberculosis. M. tuberculosis hypoxia-regulated fluorescent reporter, fluorescence. fluorescence inhibition, % (no concentration beside the values). 300,000 compounds, 0.1% hits. AID 1159583; in the data active means fluorescence inhibition mostly above about 23%, no sharp cut-off; inactive means mostly below about 17%
An asterisk follows results filed as active; nt = not tested or not shown.

SMILES	Rv3671c protease	ugtP null kill	UGM FP inh	Mtb bLac sens	Sa RN4220 lethal	Mtb hypoxia inh
CC(=O)c1ccc(C(=O)Nc2nnc(-c3ccc(Cl)cc3)o2)cc1	3	99*	-1	96	98*	2
COc1ccccc1-c1sc2ccccc2c1-c1ccc(O)cc1	2	93*	-2	1	-22	2
CCC(C)C(NC(=O)OC(C)(C)C)c1cn(C(CCC(=O)OC(C)(C)C)C(=O)N2CCN(C(=O)OC(C)(C)C)CC2)nn1 (stereo not given)	nt	-7	nt	nt	3	1
O=C(CC1CC=CCCC(Cc2ccc(F)cc2)C(=O)OCCNC1=O)NC(CO)Cc1ccccc1 (stereo not given)	nt	-14	nt	nt	-3	-9
CCCCC1CNCCN1CC1(c2ccccc2)CC1 (stereo not given)	nt	-9	nt	nt	4	13
CCC(C)C(NC(=O)OC(C)(C)C)c1nnc(SCc2c(C)[nH]c(=O)[nH]c2=O)o1 (stereo not given)	nt	0	nt	nt	7	nt
N#CC(C#N)=C(Nc1ccc(F)cc1)SCc1cccc(Br)c1	0	96*	2	0	100*	13
CCOC(=S)SCC(=O)Nc1nc(-c2ccccc2)cs1	1	38	1	1	-5	2
CCN(C[C@H]1N[C@@](Cc2ccccc2)(C(=O)OC)[C@H]2C(=O)N(Cc3ccccc3)C(=O)[C@@H]12)C(=O)Nc1ccc(C(F)(F)F)cc1	-103	100*	-2	100	100*	-16
COc1ccc(OC(=O)c2ccncc2)cc1	-4	-4	3	-9	-2	-1
CN1CC=C(/C=C/c2ccc(-c3ccccc3)cc2)CC1	6	93*	-1	99	21	12
O=[N+]([O-])/C=C/c1c(OCc2ccccc2)ccc2ccccc12	-4	nt	2	99	nt	nt
Cc1nnc(SCc2ccc(F)cc2)n1NCC=Cc1ccccc1	nt	-5	nt	nt	5	nt
CC=CC=CC(=O)N1CC2(CC(c3cccc(NC(=O)COc4ccc(Cl)cc4)c3)=NO2)CC1C(N)=O (stereo not given)	nt	-6	nt	nt	8	14
CC(=O)n1cc(C2C=C(C(N)=O)OC(OCc3ccc(CO)cc3)C2)c2ccccc21 (stereo not given)	nt	11	nt	nt	8	18
Cc1c(N=C2N=C(NC(=O)c3ccc(F)cc3)c3ccccc32)c(=O)n(-c2ccccc2)n1C	-1	18	18*	-2	4	2
CN1C(=O)/C(=C/c2ccc(N3CCCCCC3)o2)C(=O)NC1=S	-18	2	1	92	3	45*
O=S(=O)(Nc1cccc(-c2nc3cccnc3s2)c1)c1ccc2c(c1)CCCC2	-144	93*	2	7	16	9
CC(C)CCCN1C(Nc2ccccc2)=NCC1C (stereo not given)	nt	1	nt	nt	7	10
NC(N)=NC(=O)c1nc(Cl)c(N2CCCCCC2)nc1N	2	nt	0	6	nt	nt
O=C(C=Cc1ccc(Cl)cc1Cl)NCCN1CCOCC1	nt	5	nt	nt	-1	nt
Cc1ccsc1C=NNC(=O)c1nnn(-c2nonc2N)c1C	nt	-3	nt	nt	-1	7
CCOC(=O)C1C2COc3ccc(OC)cc3C2N2C(=O)c3cc(F)c(F)cc3NC(=O)[C@@]12C (stereo not given in full)	nt	3	nt	nt	3	15
COc1ccc(CCNC(=O)c2ccc(Cl)cc2)cc1	-1	-3	1	8	-3	37*
COc1ccc(-c2coc3c(C)c4oc(=O)c(CC(=O)O)c(C)c4cc23)cc1	nt	100*	nt	nt	93*	9
SMILES	Rv3671c protease	ugtP null kill	UGM FP inh	Mtb bLac sens	Sa RN4220 lethal	Mtb hypoxia inh
N#CC(=NNc1cccc(C(F)(F)F)c1)C(=O)c1csc(-c2cccnc2)n1	nt	30	nt	nt	87	44*
CC(C)NC(=O)N(C)CC1Oc2ccc(NS(=O)(=O)c3cccs3)cc2C(=O)N(C(C)CO)CC1C (stereo not given)	nt	-5	nt	nt	8	3
COC(=O)C1=C(c2ccc(OC(F)(F)F)cc2)CC2CCC1N2C(=O)NCC1CC1 (stereo not given)	nt	-4	nt	nt	-1	-1
CN1/C(=C\C=N\NC(=O)c2ccc(O)cc2)C(C)(C)c2ccccc21	-149	nt	1	1	nt	nt
O=C(NN=Cc1cccc(Oc2ccccc2)c1)c1ccccc1Br	nt	99*	nt	nt	-3	4
C[C@]12CCC3C(=CCc4cc(O)ccc43)C1CCC2=O (stereo not given in full)	nt	2	nt	nt	10	0
COc1ccc(C2C=CCN(C(=O)c3ccc(C)cc3)CC(=O)N2Cc2ccc(F)cc2)cc1 (stereo not given)	nt	9	nt	nt	8	13
CC(C)COc1ccc(C(=NO)c2ccccc2)cc1	nt	86*	nt	nt	22	3
COC1C(OC(N)=O)C(O)C(Oc2ccc3c(O)c(NC(=O)c4ccc(O)c(CC=C(C)C)c4)c(=O)oc3c2C)OC1(C)C (stereo not given)	nt	99*	nt	nt	100*	nt
O=C1CN(C(=O)C=Cc2cccc(Cl)c2)c2ccccc2N1	nt	-3	nt	nt	6	9
Cc1[nH]cnc1C(=O)NN=Cc1ccc([N+](=O)[O-])s1	nt	100*	nt	nt	100*	-8
O=C(NCCCSc1ccccc1)c1cc(Br)ccc1O	nt	81	-1	33	83*	8
COC(=O)c1c(-c2ccc(OC)cc2)sc2ccc(OC)cc12	-9	91*	0	53	0	8
COc1ccc(-c2nnc(SCc3nc4ccccc4s3)n2C(C)C)cc1	7	-9	1	-3	-17	45*
CN(CC(=O)Nc1ccc(OC(F)(F)F)cc1)C(=O)/C=C/c1ccco1	-5	2	-3	1	1	6
COc1ccc(-c2n[nH]c(C(F)(F)F)c2-c2cc3ccccc3o2)c(O)c1	-41	100*	0	71	100*	7
CCN1CCN(Cc2ccc(NC(=O)c3ccc(C)c(NC(=O)C(=O)c4c[nH]c5ccccc45)c3)cc2C(F)(F)F)CC1	-74	100*	1	100	101*	14
CCn1cc(C(=O)O)c(=O)c2cc(F)c(N3CCN(C(=S)NC(=O)c4ccc(F)cc4)CC3)cc21	5	84	-1	17	86	7
CCCCCCCSc1nsc(N)n1	-8	89*	1	14	8	11
O=C(O)C1=CC(c2ccccc2)CC(OCc2ccc(CO)cc2)O1 (stereo not given)	nt	6	nt	nt	7	19
CCOC(=O)C1Oc2ccccc2C(c2ccc(F)cc2)=C1C(=O)OC (stereo not given)	nt	71	nt	nt	3	2
COc1ccc(CC(O)=C(C#N)c2nc3ccccc3s2)cc1	nt	73	nt	nt	77	16

Assay outcomes (PubChem BioAssay)
